A selection: hits, their analogues and other compounds. The true share with any hit is near 7%.
PLK1 PBD block: blocks phosphopeptide binding to human PLK1 polo-box domain | Plk1 PBD binding of FITC phosphopeptide, fluorescence polarization | Potency, µM, actives largely listed as inhibitors | hit rate 2.8% among 360,000; note: series mostly up to about 57 µM; nearly all actives have a fitted effect of over 65% in size
Target sequence (P53350 whole entry, looked up, the tested form may be a part): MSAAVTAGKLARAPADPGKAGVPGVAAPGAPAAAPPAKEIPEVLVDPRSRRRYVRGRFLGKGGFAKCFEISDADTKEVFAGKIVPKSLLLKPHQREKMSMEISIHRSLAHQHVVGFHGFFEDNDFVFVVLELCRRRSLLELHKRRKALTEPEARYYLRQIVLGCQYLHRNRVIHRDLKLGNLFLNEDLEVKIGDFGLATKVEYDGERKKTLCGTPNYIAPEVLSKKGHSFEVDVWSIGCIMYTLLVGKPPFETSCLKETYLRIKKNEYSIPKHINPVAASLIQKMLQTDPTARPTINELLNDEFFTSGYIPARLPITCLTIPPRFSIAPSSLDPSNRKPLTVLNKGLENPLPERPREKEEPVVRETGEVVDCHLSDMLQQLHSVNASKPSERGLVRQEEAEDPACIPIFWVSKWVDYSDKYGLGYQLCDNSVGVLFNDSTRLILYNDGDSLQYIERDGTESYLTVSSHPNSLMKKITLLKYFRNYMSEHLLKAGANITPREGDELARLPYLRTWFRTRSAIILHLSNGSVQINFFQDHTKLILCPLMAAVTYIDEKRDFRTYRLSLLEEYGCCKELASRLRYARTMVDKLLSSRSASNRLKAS
KAT2A inh: inhibitors of human GCN5L2 histone acetyltransferase; Q92830; GCN5L2 HAT assay, ThioGlo1 CoA-SH fluorescence; Potency, µM (highest dose often 58.9 µM), most hits filed as inhibitors; hit rate 0.21% among 390,000; AID 504327
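Preincubate 20nM GCN5L2 with compound 15 min, RT → add 50uM ThioGlo1 + 75uM H3(1-25) + 70uM acetyl-CoA → read fluorescence 0 and 20 min. Primary qHTS; fluorescent artifacts likely.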
JMJD2A Tudor: JMJD2A Tudor domain (human) inhibition; Potency, µM (highest dose often 114 µM), hits mostly inhibitors; AlphaScreen JMJD2A-Tudor / H3K4me3 peptide binding; hit rate 4.4% among 390,000; note: nearly all actives have a fitted effect of over 50% in size
BAZ2B inh: inhibitors of human BAZ2B bromodomain. hit rate 4.4% among 360,000. AID 504333. Q9UIF8. AlphaScreen BAZ2B-H3K14Ac peptide displacement. Potency, µM (doses to about 114 µM), actives largely listed as inhibitors; note: nearly all actives have a fitted effect of over 60% in size
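Protein-peptide AlphaScreen: BAZ2B 50 nM, b-H3K14Ac 50 nM, 1x PBS pH 7.4 + 0.01% Tween-20. Preincubation 30 min RT; cpd 30 min RT (top 110 uM); beads 20 min RT, light-protected.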
PI5P4Ka inh: inhibitors of human PI5P4K alpha. P48426. PI5P4Kalpha enzyme, ADP-Glo luminescence, 60 min; stronger effect = lower value. max response, %. hit rate 1.2% among 330,000; active = max response of -50% or lower; inconclusive = between -30% and -50%; inactive = -30% or higher; note: value at the top dose of about 77 µM
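PI5P4Kalpha ADP-Glo assay; 5 microM ATP final; 60 min RT reaction; HEPES pH 7.4/EGTA/CHAPS, 5% DMSO; controls lacking substrate or enzyme; luminescent end-point.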
HP1b chromo inh: inhibitors of HP1-beta chromodomain binding to methylated histone tails | P83916 | AlphaScreen HP1-beta / biotin-H3K9me3 peptide binding | Potency, µM (top dose mostly 114 µM), most hits filed as inhibitors | hit rate 0.56% among 390,000; note: nearly all actives have a fitted effect of over 70% in size
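Compound inhibition of the preformed complex between 50 nM HP1-beta and 50 nM biotinylated H3K9me3 peptide was read by AlphaScreen. Buffer was PBS pH 7.4 with 0.01% Tween-20. Incubations ran 30 min at room temperature, with 10 ug/mL donor/acceptor beads.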
Of the large screens only hits and unclear results are named; the others gave an inactive call. Unless noted, calls come from the whole dose curve; as a rule, active = well fitted curve in the direction sought with a large enough effect; inconclusive = small, poorly fitted or top-dose-only effect, or another doubt; inactive = no such curve, though single readings can be large; an effect the other way counts as inactive or inconclusive.

O=S(=O)(c1ccc(Br)cc1)N1CCN(S(=O)(=O)c2ccc3c(c2)OCCO3)CC1	none (no result: PLK1 PBD block, KAT2A inh, BAZ2B inh, PI5P4Ka inh, HP1b chromo inh)
O=C(c1ccco1)N1CCN(S(=O)(=O)c2ccccc2[N+](=O)[O-])CC1	PLK1 PBD block 30µM
O=C(CSc1ccc2ccccc2c1)N1CCN(c2ccc(O)cc2)CC1	JMJD2A Tudor 50.1µM, BAZ2B inh 50.1µM
COc1ccccc1NS(=O)(=O)c1cccc(C(=O)N/N=C/c2ccccc2OCC(=O)O)c1	none
Cc1cc(Nc2nn(C)c(N)c2C#N)ccc1F	PI5P4Ka inh -66
S=c1nc(C2CCCCC2)n(-c2ccccc2)[nH]1	JMJD2A Tudor 15.8µM
O=C(O)c1ccc2c(c1)[C@@H]1C=CC[C@@H]1[C@H](c1ccccn1)N2	PLK1 PBD block inconclusive, JMJD2A Tudor 6.3µM, HP1b chromo inh inconclusive (no result: KAT2A inh, BAZ2B inh, PI5P4Ka inh)
CC(=O)c1cccc(NC(=O)c2ccc3nc(C(C)C)oc3c2)c1	none (no result: PLK1 PBD block, PI5P4Ka inh)
CCOc1ccc(NC(=O)Cn2cc(C(=O)c3ccccc3)c(=O)c3cc4c(cc32)OCCO4)cc1	none (no result: PLK1 PBD block, PI5P4Ka inh)
CCC(c1nnnn1Cc1ccco1)N(Cc1cc2cc(C)cc(C)c2[nH]c1=O)CC1CCCO1 (centres undefined)	PLK1 PBD block 3.4µM, BAZ2B inh inconclusive, PI5P4Ka inh inconclusive, HP1b chromo inh inconclusive
COc1cc(/C=C2\CCCc3c2nc2ccccc2c3C(=O)O)cc([N+](=O)[O-])c1O	JMJD2A Tudor inconclusive, BAZ2B inh 56.2µM, PI5P4Ka inh -63.6, HP1b chromo inh inconclusive
COc1cc(O)c(C=NN2C(=O)CSC2=S)c(OC)c1	PI5P4Ka inh -75 (no result: KAT2A inh, JMJD2A Tudor, BAZ2B inh, HP1b chromo inh)
c1ccc(C2=Nc3c(ccc4ccccc34)C(c3ccncc3)=NN2)cc1	JMJD2A Tudor 35µM, BAZ2B inh 35µM, HP1b chromo inh inconclusive
S=C(c1ccc(-c2ccc(Cl)c(Cl)c2)o1)N1CCOCC1	PLK1 PBD block 27µM, JMJD2A Tudor 35µM, BAZ2B inh 11µM, HP1b chromo inh inconclusive (no result: PI5P4Ka inh)
CC(=O)NCC1CCCN(C(=O)c2ccc(OC3CCN(Cc4ccccn4)CC3)cc2)C1 (centres undefined)	none
COc1cc(/C=N/NC(=S)Nc2cccc(C(=O)O)c2)ccc1O	PI5P4Ka inh inconclusive, HP1b chromo inh inconclusive
CCc1cccc(CC)c1NC(=O)c1cccc(N)c1	PLK1 PBD block 21µM, JMJD2A Tudor 56µM, HP1b chromo inh inconclusive
COc1ccc(C(=O)Nc2nc3nc(-c4ccccc4)cc(=O)n3[nH]2)cc1	none
CC(=O)c1cc(C#N)c(Oc2cc(C)cc(C)c2)nc1C	PLK1 PBD block 12µM
Cc1ccc(N2N=C(C(=O)O)CCC2=O)cc1Cl	none
O=C(Nc1ccc2c(c1)OCCO2)C(C1CC1)N1CCN(c2ccc(F)cc2)CC1 (centres undefined)	none (no result: KAT2A inh, JMJD2A Tudor, BAZ2B inh, HP1b chromo inh)
O=C(CN1CCCC1)Nc1ccc(S(=O)(=O)N2CCCCC2)cc1	none
COc1ccc(OC)c(NC(=O)CSc2nncc3ccc(OC)c(OC)c23)c1	PLK1 PBD block inconclusive, BAZ2B inh 79µM
CC(C)(C)C(=O)[C@@H]1[C@@H]2C(=O)N(c3ccc4c(c3)OCCO4)C(=O)[C@@H]2C2c3ccccc3C=CN21 (some centres undefined)	PLK1 PBD block 11µM, KAT2A inh inconclusive, JMJD2A Tudor inconclusive, BAZ2B inh inconclusive, HP1b chromo inh inconclusive
CC(Sc1nnc(C(F)(F)F)n1C)C(=O)Nc1ccc(S(N)(=O)=O)cc1 (centres undefined)	PLK1 PBD block 29.9µM, JMJD2A Tudor inconclusive
CC1CCCC(NC(=O)Cn2c(Cl)nc3c2c(=O)n(C)c(=O)n3C)C1C (centres undefined)	none (no result: BAZ2B inh)
CC(C)c1ccc(S(=O)(=O)N2CCN(CC(=O)c3ccc(O)c(O)c3)CC2)cc1	BAZ2B inh 40µM (no result: PLK1 PBD block, JMJD2A Tudor, PI5P4Ka inh, HP1b chromo inh)
CC(C)C1Nc2c(O)cc(Cl)c([N+](=O)[O-])c2C2C=CCC21 (centres undefined)	PLK1 PBD block inconclusive, JMJD2A Tudor 40µM, BAZ2B inh 25µM, HP1b chromo inh inconclusive
O=C(O)c1ccc(Cl)c(S(=O)(=O)N(Cc2ccccc2)c2ccc(Cl)cc2)c1	PLK1 PBD block 29.9µM
COCc1nnc(NC(=O)c2ccc(S(=O)(=O)N(C)C3CCCCC3)cc2)o1	JMJD2A Tudor 79µM, BAZ2B inh inconclusive
O=C(NC1CCCC1)c1ccc(COc2ccccc2Br)o1	none
CN(Cc1nc2ccccc2n1C)S(=O)(=O)c1ccc(Cl)cc1	PLK1 PBD block 13.4µM
COc1ccc2[nH]c(=O)c(CNc3cc(C)ccc3C)cc2c1	JMJD2A Tudor inconclusive, BAZ2B inh 50µM
COc1ccccc1-n1c(SCC(=O)NCc2ccc3c(c2)OCO3)nc2cc([N+](=O)[O-])ccc21	PLK1 PBD block inconclusive, JMJD2A Tudor 50µM, HP1b chromo inh inconclusive
Cc1cn2c(=O)cc(COC(=O)c3cccc(NC(=O)COc4ccccc4Cl)c3)nc2s1	none (no result: PLK1 PBD block, PI5P4Ka inh)
Cc1cc(C(F)(F)F)nn1Cc1n[nH]c(=S)n1Cc1ccccc1	JMJD2A Tudor inconclusive, PI5P4Ka inh -54
CC(C)C(=O)NC(=S)Nc1sc2c(c1C(N)=O)CCCC2	PLK1 PBD block 19µM, JMJD2A Tudor inconclusive, PI5P4Ka inh -54, HP1b chromo inh inconclusive
Cn1c(CN2CCCC2)nc2cc(NC(=O)COc3ccc(Cl)cc3)ccc21	none (no result: PI5P4Ka inh)
CCNc1nc2[nH]c(=O)c3c(c2s1)OC(N)=C(C#N)C3c1ccc(C)cc1 (centres undefined)	BAZ2B inh inconclusive, PI5P4Ka inh -67
O=S(=O)(c1ccc(F)cc1)N1CCN(S(=O)(=O)c2cccs2)CC1	none
O=C(Nc1nnc(-c2ccncc2)o1)c1ccc(Br)s1	JMJD2A Tudor inconclusive, BAZ2B inh 71µM, PI5P4Ka inh inconclusive

Screening data: PubChem, National Center for Advancing Translational Sciences (NCATS)
